Our source for the max response values is PubChem BioAssay AID2314 (National Center for Advancing Translational Sciences (NCATS), 2010).

Several values for one entry are separate records, joined by “and”; a condition that tells them apart may be missing. Identical values can stand only once. About 37,000 (12%) of roughly 300,000 compounds were called active. No stated cut-off is given here; in the data, active means max response mostly above about 13% (no sharp cut-off); inactive means mostly below about 14%. Only a selection was taken, and actives are over-represented in it overall. The source holds several records for some structures; these can differ, active in one and inactive in another.

This experiment in a line: Cycloheximide Counterscreen for Small Molecule Inhibitors of Shiga Toxin. Further: read at 38.3 µM for the half of the compounds with a filed dose; 0% is about no effect. The conditions noted are these: cell reporter, cycloheximide protein synthesis inhibition counterscreen; stronger effect = higher value.
As for `COc1ccc(COC(=O)N/N=C(\C)CC(=O)Nc2ccc(Cl)cc2)cc1`, the max response is 12.4% (inactive). For `COc1ccc(-c2noc(CNC(=O)C(C)Oc3ccccc3)n2)cc1` (stereo unspecified), the max response was 0.411% (inactive). Regarding `O=C(NCc1ccc2c(c1)OCO2)c1sccc1Br`, the max response is 16.3% (active).

With `Nc1ccc(S(=O)(=O)Nc2nccc(/C=C/c3ccc(Br)s3)n2)cc1`, the max response was 0.595% (inactive). The result for `CCC(=O)/C(=C(/O)c1ccccc1)c1nc2ccccc2[nH]1` reads 31% (active).

As to `COC(=O)c1ccc(CSc2nncn2C)cc1`, the max response is 62.2% (active). The result for `COc1cc(CNCc2ccc3c(c2)OCO3)c([N+](=O)[O-])cc1OC` reads 13.8% (active); that for `Cc1cc(C)cc(NC(=O)C2CCCN(S(=O)(=O)c3ccc4[nH]c(=O)ccc4c3)C2)c1` (stereo unspecified), 1.72% (inactive). Then `Cc1cnc(C(=O)N2CCCC(N3CCN(c4ccccc4F)CC3)C2)cn1` (stereo unspecified), with 7.17% (inactive).

For `CC(=O)Nc1ccccc1C(=O)C(=O)Nc1ccc(F)cc1`, the max response was 11.7% (inactive). Then `O=[N+]([O-])/C=C/c1ccc2c(ccn2Cc2ccccc2)c1`, with -1.88% (inactive). The result for `O=C(C1CCN(S(=O)(=O)c2ccc(Br)s2)CC1)N1CCN(c2ccccc2)CC1` reads -2.23% (inactive); that for `NS(=O)(=O)c1ccc(NC(=S)N2CCCC2)cc1`, -1.21% (inactive); that for `CCS(=O)(=O)C1=NSC2=NC(=O)/C(=C\c3ccc(OS(=O)(=O)c4ccccc4)cc3)C(=N)N21`, 23.1% (active). The result for `Cn1c(C(=O)N2CCCC(C(=O)NCc3ccccc3)C2)cc2sccc21` (stereo unspecified) reads 3.91% (inactive).

As to `O=C(NCCN1CCOCC1)Nc1cccc(Cl)c1`, the max response is 20.1% (inactive). The result for `Cc1cccc(N2CCC(NCc3c(C(=O)N4CCCCC4)nc4c(C)cccn34)CC2)c1` reads -4.59% (inactive). The result for `CC[C@]1(c2ccccc2OC)C(=O)N(C(=O)OC)N1C(=O)OC` reads 29.1% (active). Regarding `CC(C)(C)NC(=O)C(c1ccc(Cl)cc1)N(CCO)C(=O)c1snc(C(N)=O)c1N` (stereo unspecified), the max response is -3.49% (inactive). The result for `CC(C)C(C)(C#N)NC(=O)CSc1nc2scc(-c3ccccc3)c2c(=O)[nH]1` (stereo unspecified) reads -4.09% (inactive); that for `O=C1OCCN1C(=O)[C@H]1[C@H](c2ccc(F)cc2)C(c2ccccc2)=NN1c1ccc(Br)cc1`, 5.32% (inactive). Then `Cn1c(=O)n(Cc2ccco2)c(=N)c2c3c(sc21)CCCC3`, with -4.49% (inactive); and `COc1ccccc1NC(=S)N1CCN(c2ccc(F)cc2)CC1`, with -1.91% (inactive); and `Cc1ccc(C(=O)NCCNC(=O)c2ccccc2)cc1`, with 2.82% (inactive).

For `O=C(c1ccco1)N1CCN(Cc2cccc(C(F)(F)F)c2)CC1`, the max response is -3.76% (inactive).

In the case of `Cc1cc(=O)oc2c1ccc1ccccc12`, the max response was 0.801% (inactive). As to `FC(F)(F)c1ccc(CN2C[C@@H]3C(c4ccccc4)C4(c5ccccc5)CC3(C4)[C@H]2c2ccccc2)cc1` (stereo partly specified), the max response was -2.46% (inactive). With `O=C(Cn1nc(Cc2cccnc2)c2ccccc2c1=O)NCC1COc2ccccc2O1` (stereo unspecified), the max response is -4.83% (inactive). The result for `COc1ccc(NC(=O)Cn2ncn3c(cc4ccccc43)c2=O)c(OC)c1OC` reads 12.5% (inactive).

As to `COc1ccc(C(O)(C2CCCCC2)C(CN2CCCC2)c2ccccc2)cc1` (stereo unspecified), the max response was -2.99% (inactive). Then `Cn1c(Cc2cccc3ccccc23)nnc1SCC(=O)N1CCN(c2cccc(Cl)c2)CC1`, with -3.1% (inactive); and `COc1ccc(C(=O)/C=C/c2ccc(OC3CSC3)cc2)cc1`, with -1.52% (inactive).

For the compound `Cc1cc(N2CCN(c3ccccc3)CC2)nc(N2CCOCC2)n1`, the max response is -2.2% (inactive).

With `COc1ccc(CCNC2=C(Cl)C(=O)N(Cc3ccccc3)C2=O)cc1OC`, the max response is 5.5% (inactive). The result for `Cc1ccc(CNS(=O)(=O)c2ccc3c(c2)N(C)CCO3)cc1` reads 13.9% (inactive); that for `Cc1nnc(SCc2nc3ccccc3nc2C)s1`, -3.4% (inactive); that for `CCc1ccccc1NC(=O)CN(c1ccc(OC)cc1OC)S(=O)(=O)c1ccccc1[N+](=O)[O-]`, 10.7% (inactive). The result for `O=C(NC1CCN(Cc2ccccc2)CC1)c1ccccc1F` reads -5.27% (inactive). Then `CC(=O)N1CC(=O)N(CC(=O)Nc2ccc(Br)cc2)C1=S`, with -5.45% (inactive). On to `CNC(=O)c1ccc2nc(NC(C)=O)sc2c1`, for which the max response is 38% (active).

For `CC(C)c1ccc(-c2noc(C3CCCN(S(C)(=O)=O)C3)n2)cc1` (stereo unspecified), the max response is 39.9% (active). The result for `C=CCNC(=O)c1sc(SC)cc1-c1ccc(Cl)cc1` reads -0.634% (inactive).

On to `CCOc1ccc2nc(NC(=O)c3cc([N+](=O)[O-])ccc3N3CCOCC3)sc2c1`, for which the max response is 11.9% (inactive). The result for `NCCCCC(N)C(=O)O` (stereo unspecified) reads -7.46% (inactive).

As for `Cc1cc(C)nc(N/N=C/c2ccncc2)n1`, the max response was 0.636% (inactive). Then `CC1CCCCC1NC(=O)C1CCCN1S(=O)(=O)c1cccc2nsnc12` (stereo unspecified), with 3.55% (inactive). Then `CCOc1ccc(Nc2oc(Cc3ccccc3)nc2C#N)cc1`, with 31.6% (active). Take `Cc1cc(C)cc(NC(=O)NC2CCCCCCC2)c1`: the max response was 17.4% (active). The result for `O=C(CCC(=O)c1cccs1)NC1CCCCCC1` reads 21.2% (active); that for `O=C(CNC(=O)Cc1ccccc1)N=Nc1c(O)[nH]c2ccc(Br)cc12`, -2.22% (inactive). The result for `Cc1nc2cc(NC(=O)Nc3cccc(F)c3)ccc2n1C` reads 23% (active); that for `Cc1[nH]c(=O)c(C(=O)/C=C/c2ccccc2)c2c1CCCC2`, -1.39% (inactive). Then `C=CCc1ccccc1OCC(=O)N/N=C/c1ccccc1OCC`, with 9.76% (inactive); and `Cc1ccc(NC(=O)O/N=C/c2cccc([N+](=O)[O-])c2)cc1`, with 40.6% (active).

On to `Cc1nn(Cc2ccccc2Cl)c(Cl)c1C(=O)OC(C(=O)NC(N)=O)C(C)C` (stereo unspecified), for which the max response was -4.81% (inactive). For `CC(=O)c1c(C)[nH]c(C(=O)OCC(=O)Nc2cc(S(=O)(=O)N3CCCCC3)ccc2C)c1C`, the max response was -1.55% (inactive). Then `CCOCCCN1C(=O)C2C(C(=O)Nc3ccc(OCC)cc3)C3C=CC2(O3)C1C(=O)NC1CCCCC1` (stereo unspecified), with -3.23% (inactive).

Take `C=CCN1C(=O)C(O)(CC(=O)c2ccccn2)c2ccccc21` (stereo unspecified): the max response was -4.4% (inactive). The result for `COc1ccc(OC)c(-c2c(=O)n(OCc3ccccc3Br)c3ccccc3[n+]2[O-])c1` reads -4.9% (inactive); that for `C#CC(C)(C)NC(=O)c1cnc(-c2ccccc2)nc1-c1ccccc1`, 1.23% (inactive); that for `COc1ccc(/C=N/Nc2nc(-c3ccc(C)cc3)c(C#N)c(=O)[nH]2)cc1`, -2.53% (inactive). Then `COc1ccc(C[C@H](C(=O)O)N2C(=O)c3ccc(C(=O)O)cc3C2=O)cc1`, with -3.3% (inactive); and `COc1ccc(CCN2C(=O)CC(N3CCC(C(N)=O)CC3)C2=O)cc1OC` (stereo unspecified), with 3.18% (inactive); and `CCOc1cccc(/C(O)=C2/C(=O)C(=O)N(CCOC)C2c2ccncc2)c1` (stereo unspecified), with 3.2% (inactive).

Take `O=C(C[C@H]1C(=O)N(c2ccc(F)c(F)c2)C[C@@H]1Cc1ccccc1)Nc1ccccc1`: the max response is 2.14% (inactive). Take `Cc1ccc(N/C=C/C(=O)c2ccccc2)cc1C`: the max response is 45.6% (active). Then `COc1ccc(N(CC(=O)NCc2ccc(F)cc2)C(=O)CCC(=O)Nc2nccs2)cc1`, with 2.82% (inactive); and `CC(=O)NS(=O)(=O)c1ccc2c(c1)Cc1cc(S(=O)(=O)NC(C)=O)ccc1-2`, with -0.942% (inactive); and `CSCC(=O)N1CCCC(C(=O)c2cc(F)ccc2F)C1` (stereo unspecified), with 5.48% (inactive). `O=C(Cc1cccs1)N(CC1CCCO1)C1(C(=O)NC2CCCCC2)CCCCC1` (stereo unspecified): the max response is -1.59% (inactive). Regarding `COc1ccc(NC(=O)CS(=O)(=O)c2ccccc2)cc1`, the max response is 26.3% (active). Then `CC1CCC(NC(=O)C2c3ccccc3C(=O)N2Cc2ccc3c(c2)OCO3)CC1` (stereo unspecified), with -1.18% (inactive); and `Cc1c(C(=O)N2CCCc3ccccc32)oc2ccccc12`, with 18.8% (active); and `COC(=O)COc1ccc2c(=O)c(Oc3ccccc3Br)coc2c1`, with 1.67% (inactive). As to `COc1ccc(C2/C=C\CN(CC(C)C)CC(=O)N2Cc2ccc(F)cc2)cc1` (stereo unspecified), the max response is -4.65% (inactive) and -3.5% (inactive). The result for `O=C(Cn1c[n+](CC(=O)c2ccc([N+](=O)[O-])cc2)cn1)c1ccc([N+](=O)[O-])cc1` reads 1.46% (inactive) and 22.2% (active). With `COc1ccc(CC(=O)Nc2nc(-c3ccc(F)c(F)c3)cs2)cc1OC`, the max response is -6.69% (inactive). Regarding `CCN1C(=NCC(C)C)N[C@@H](CCc2ccccc2)[C@H](C(=O)NCC(C)C)[C@H]1C`, the max response is 0.929% (inactive) and -2.38% (inactive). For the compound `Cc1ccnc(NC(=O)CCC(=O)N(CC(=O)NCCc2ccccc2)Cc2cccs2)c1`, the max response is -8.74% (inactive).

With `Cc1cc(C)cc(NC(=O)N(C)Cc2ccccc2)c1`, the max response is 4.9% (inactive). The result for `COc1ccc(-c2nn(CCC#N)cc2C(=O)Nc2ccc(C(C)=O)cc2)cc1` reads 18.3% (active); that for `S=C(NNC(=S)NC1CC2CCC1C2)NC1CC2C=CC1C2` (stereo unspecified), 4.61% (inactive). The result for `Cc1cc(C(F)F)nn1CC(=O)NC1CCCCCC1` reads 6.8% (inactive); that for `CCc1ccc2nc3sc(C(=O)Nc4nnc(CC)s4)c(N)c3cc2c1`, 17.3% (inactive). The result for `O=C(CCc1ccccc1)NNC(=O)c1ccc(Br)cc1` reads 5.92% (inactive); that for `O=C(O)CCc1nc2cc(Cl)ccc2n(Cc2ccccc2)c1=O`, -1.53% (inactive); that for `Cc1cc(-c2ccc(C)c(S(=O)(=O)NCCCN(Cc3ccccc3)C(C)C)c2)on1`, -2.55% (inactive).

Turning to `C=CCN1C(=NC(=O)COc2ccccc2)SC2CS(=O)(=O)CC21` (stereo unspecified), the max response was -13.1% (inactive). Then `CCOC(OCC)c1ccc(/C=C\c2nccc(N)n2)cc1`, with 38.5% (active); and `Cc1cc(/C=N/NC(=O)CC2(C)OCCO2)c(C)n1-c1ccc(Cl)c(Cl)c1`, with -1.92% (inactive). The result for `Cc1cc(Cl)ccc1C(=O)C1CCCN(C(=O)c2nonc2C)C1` (stereo unspecified) reads -0.841% (inactive); that for `O=C1CC(C(F)(F)C(F)(F)C(F)(F)C(F)(F)F)=Nc2ccccc2N1`, 1.33% (inactive). Then `O=C(C1=C(O)C(=O)N(c2ncccn2)C1c1cccs1)c1ccco1` (stereo unspecified), with 0.951% (inactive); and `Fc1ccc2[nH]c3c(N4CCN(Cc5ccc6c(c5)OCO6)CC4)ncnc3c2c1`, with -4.86% (inactive).

In the case of `O=C(COC(=O)c1cccs1)NCc1cccs1`, the max response was 16.3% (active).

Take `COc1ccc(CN2CCN(Cc3ccc(OC)c(OC)c3OC)CC2)cc1`: the max response is -4.12% (inactive). The result for `O=C(O)CCCN1C(=O)c2ccccc2Sc2ncccc21` reads -1.01% (inactive). Then `C/C(=N\Nc1nc2ccccc2[nH]1)c1cccs1`, with 36.7% (active); and `CC(C)c1ccc(NC2CCCN(C(=O)c3ccncc3)C2)cc1` (stereo unspecified), with -4.01% (inactive); and `CCCCC(CC)CNC(=O)C(=O)C1C(=O)Nc2ccccc21` (stereo unspecified), with 15.4% (inactive). `COc1ccccc1NC(=O)Nc1nnc(Cc2ccc(F)cc2)s1`: the max response is -1.91% (inactive).
